Source: PubChem BioAssay (Corson Lab, School of Medicine, Indiana University)
FECH inh: blocks human mitochondrial ferrochelatase activity. calls only at 10 µM (by protocol). AID 1671448. 20,000 compounds, 3.3% hits. purified FECH, Ni-mesoporphyrin absorbance 550 nm. P22830;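 active = enzyme reaction rate more than 3 SD below the solvent-only control wells on the same plate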;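 also: lower slope than DMSO wells means FECH inhibition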
Target sequence (P22830 whole entry, looked up): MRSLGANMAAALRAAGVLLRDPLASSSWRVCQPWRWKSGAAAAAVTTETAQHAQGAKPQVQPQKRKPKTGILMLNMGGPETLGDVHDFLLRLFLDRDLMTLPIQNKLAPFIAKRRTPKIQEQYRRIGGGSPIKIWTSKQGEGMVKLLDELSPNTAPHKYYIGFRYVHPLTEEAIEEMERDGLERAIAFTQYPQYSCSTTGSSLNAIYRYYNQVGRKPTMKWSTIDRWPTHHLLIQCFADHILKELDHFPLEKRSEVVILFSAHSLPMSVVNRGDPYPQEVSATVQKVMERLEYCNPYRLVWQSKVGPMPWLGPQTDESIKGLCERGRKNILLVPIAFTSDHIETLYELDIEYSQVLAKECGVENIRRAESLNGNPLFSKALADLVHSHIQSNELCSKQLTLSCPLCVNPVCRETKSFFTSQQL
* marks the source's active call; other numbers are inactive results; i = inactive; + = active, no number. This is one part of a sample in which hits are shown more often than they occur.

SMILES	FECH inh
CCCNC(=O)N1CCC(n2cnc3cccnc32)CC1	i
O=C(CN1CCN(Cc2ccc(F)cc2)S1(=O)=O)NCc1ccccc1	i
C=CC[C@@H]1CC=C[C@@H](C)N1C(=O)Cn1ccc(=O)c2ccccc21	i
CCN1CCN(c2nc(Nc3ccc4c(c3)OCO4)c3cnn(-c4ccccc4)c3n2)CC1	i
CCOC(=O)c1ccc(NC(=O)Cn2c(C(=O)OC)cc3ccsc32)cc1	i
Cc1cc(C)c(NC(=O)CN2CCN(Cc3ccc(F)cc3)S2(=O)=O)c(C)c1	+
CN(C)c1nc(Nc2ccc(Cl)cc2)c2cnn(-c3ccccc3)c2n1	i
O=C(c1csc(S(=O)(=O)NCCc2ccccc2)c1)N1CCCC1	i
CCCc1cc(=O)n2[nH]c(CNc3cc(Cl)ccc3C)nc2n1	+
CCC1=C(c2ccc(OC)cc2)S(=O)(=O)N(CC(=O)NCc2ccc(Cl)cc2)C1=O	i
COc1cccc(S(=O)(=O)N2CCN(Cc3nc4cccnc4n3-c3cccc(F)c3)CC2)c1	+
Cc1cccc(C)c1NC(=O)CN1CCN(Cc2ccc(F)cc2Cl)S1(=O)=O	i
Cc1ccc(S(=O)(=O)N(Cc2cccc(F)c2)c2nc3nc(C)cc(C)n3n2)cc1	i
CC(C)NC(=O)c1nc[nH]c1C(=O)NC1CCCC1	i
Cc1ccc(NC(=O)CN2C(=O)CN(C)C(=O)c3ccccc32)c(C)c1	i
CC(C)c1ccc(S(=O)(=O)NCc2nc3cccnc3n2Cc2ccccc2)cc1	i
CCCCCN(c1nc2nc(C)cc(C)n2n1)S(=O)(=O)c1ccc(C)cc1	i
CN1C(=O)c2ccccc2Sc2cc(-c3noc(-c4ccnn4C)n3)ccc21	i
O=C(Nc1nc2n(n1)C(c1ccc(F)cc1)C=C(c1ccc(Cl)cc1)N2)c1ccco1 (stereo not given)	i
O=C(CCN1CCCCO1)N(Cc1ccccc1)Cc1nccs1	i
Cc1ccc(C2=CC(c3ccc(Cl)cc3)n3nc(NC(=O)CC(C)C)nc3N2)cc1 (stereo not given)	+
CCCc1c(C)nc2ncnn2c1Sc1ccc(NC(=O)Nc2ccc(OC)c(OC)c2)cc1	i
COc1ccc(N2C(=O)CCS2(=O)=O)cc1S(=O)(=O)Nc1cccc(F)c1	i
CCOc1ccc(CC(=O)Nc2cc(C)nn2-c2ncnc3c2cnn3-c2cccc(Cl)c2)cc1	i
COc1cc(NC(=O)CN2CCCN(Cc3ccc(C)cc3)S2(=O)=O)cc(OC)c1	i
SMILES	FECH inh
CCOc1ccc(-c2nc(CSc3nc(C)c(CC)c(=O)[nH]3)c(C)o2)cc1	i
COc1cccc(OCC(=O)Nc2cc(C)nn2-c2ncnc3c2cnn3-c2cccc(Cl)c2)c1	i
CCCc1cc(C(=O)N2C[C@@H](N)C[C@H]2C(=O)NC(C)C)ccn1	i
CCCCOc1ccc(CNC(=O)CN2C(=O)c3cccnc3Sc3ccccc32)cc1	+
Cc1nc(C2CCNCC2)cc(N2CCC(C(=O)NCc3ccco3)CC2)n1	i
Cc1ccccc1NC(=O)CC(=O)N(Cc1ccccn1)C[C@@H]1CCC(=O)N1	i
CCc1ccc(NC(=O)NCCn2c(-c3ccncc3)nc3cccnc32)cc1	i
Cc1ccc(Cl)cc1NC(=O)CN1CCCN(Cc2ccccc2Cl)S1(=O)=O	+
OCC1(CCc2ccccc2)CCCN(c2ncccc2F)C1 (stereo not given)	i
Cc1cccc(-n2c(CN3CCN(S(=O)(=O)c4cc(C)c(C)cc4C)CC3)nc3cccnc32)c1	i
CCSCC(C)NCc1nncn1C1CCCCC1 (stereo not given)	i
CC(C)CCNS(=O)(=O)c1ccc2c(c1)CCN2C(=O)CCC(=O)N1CCCCCC1	i
Cc1cc(N2CCCN(C(=O)CSc3ncccn3)CC2)ccn1	i
Cc1ccccc1N1C(=O)N(Cc2ccc(C(C)(C)C)cc2)c2ccccc2S1(=O)=O	i
CCCc1cc(Sc2ccc(NC(=O)c3ccc(C)cc3)cc2)n2ncnc2n1	i
Cc1ccc(CN2CCN(CC(=O)Nc3cc(C)cc(C)c3)S2(=O)=O)cc1	i
O=C(NCc1ccccn1)c1nc[nH]c1C(=O)NCc1cccnc1	+
Cn1nc(C(=O)NCc2ccccc2)c2c1CCN(C(=O)CC1CCCC1)C2	i
CC(C)(C)c1ccc(-c2nc3nc(CN4CCN(c5ccccc5)CC4)cc(=O)n3[nH]2)cc1	i
Cc1ccccc1OCC(=O)Nc1ccccc1Sc1c(C)c(C)nc2ncnn12	+
COCc1cc(CN(C)c2cc(C(C)C)nc(C)n2)[nH]n1	i
NS(=O)(=O)c1ccc(NC(=O)c2nn(-c3cccc(Cl)c3)ccc2=O)cc1	i
COc1ccc(NC(=O)CN2c3ccc(Br)cc3-c3ccccc3S2(=O)=O)cc1	i
CC(C)c1ccc2c(c1)-c1ccccc1S(=O)(=O)N2CC(=O)NCCCN1CCOCC1	i
Cc1nc(C2CC2)ncc1C(=O)N(C)CC1(CO)CCCC1	i
COc1cc(OC)c(NC(=O)CN2CCCN(Cc3ccccc3)S2(=O)=O)cc1Cl	+
